Rows were chosen to be rich in hits. Some 2.9% of all compounds tested hit in one or more screens of this group.
KDM5B inhibitor = KDM5B demethylase inhibition | Potency, µM (doses to about 57.7 µM), most hits filed as inhibitors | KDM5B demethylase, FDH-coupled NADH fluorescence (FDH is formaldehyde dehydrogenase) | hit rate 2.6% among 220,000 | Q9UGL1; further: potency means the concentration at half of the fitted maximal effect; 0% is about no effect; nearly all actives have a fitted effect of over 70% in size
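Coupled FDH/NAD⁺ fluorescence readout. KDM5BΔAP 200 nM final; compound titration, 10 min RT preincubation; substrate mix 12.5 µM H3K4me3, 25 µM 2-OG, 50 µM Fe(II), 100 µM ascorbate, 0.25 mM NAD⁺, 0.25 U/mL FDH; ΔRFU over 30 min.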
IP6K1 inh = blocks human inositol hexakisphosphate kinase 1. Q92551. IP6K1 kinase, ADP-Glo luminescence, 2 h; active compounds read low. activity change, % (series mostly up to about 58 µM). hit rate 0.81% among 140,000. AID 1645851; in the data active means activity change below about -25%; further: on the % scale 0 is the no-effect control and ±100 the full control effect
Target sequence (Q92551 whole entry, looked up): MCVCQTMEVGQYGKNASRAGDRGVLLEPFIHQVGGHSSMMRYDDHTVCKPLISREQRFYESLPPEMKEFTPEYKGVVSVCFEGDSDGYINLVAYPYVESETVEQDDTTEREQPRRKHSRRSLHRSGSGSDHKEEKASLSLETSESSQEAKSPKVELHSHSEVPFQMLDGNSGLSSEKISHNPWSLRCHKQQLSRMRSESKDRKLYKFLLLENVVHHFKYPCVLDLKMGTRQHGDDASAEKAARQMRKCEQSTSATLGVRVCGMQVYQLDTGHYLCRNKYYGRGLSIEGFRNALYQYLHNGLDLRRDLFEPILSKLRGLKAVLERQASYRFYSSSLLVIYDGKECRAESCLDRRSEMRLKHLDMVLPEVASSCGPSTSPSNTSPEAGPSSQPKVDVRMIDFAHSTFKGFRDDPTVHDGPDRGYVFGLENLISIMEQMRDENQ
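ADP-Glo luminescence measures ADP made by human IP6K1 during a 2 h RT reaction with ATP/IP6 (mix at 1.3 mM/130 uM); top library doses 57.5 and 19.1 uM final.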
SNCA viab count = cell viability loss counter-screen | HEK-293-SNCA-luc viability, GF-AFC fluorescence, 24 h | Potency, µM (series often up to 57.1 µM), inactives show at the top dose activity change, negative = cytotoxicity, most hits filed as cytotoxic | hit rate 0.12% among 150,000;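 further: potency means the concentration at half of the fitted maximal effect; 0% = DMSO-treated cells and -100% = medium-only wells without cells; nearly all actives have a fitted effect of over 30% in size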
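HEK-293-SNCA-luc cells (1500/well) plated 24 h, then exposed 24 h to a dilution series; GF-AFC added 30 min at 37C, fluorescence 405/540 nm; normalised to medium-only and DMSO wells, Hill fit.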
SNCA expr inh = reduces expression of the alpha-synuclein gene | Potency, µM (series often up to 57.2 µM), inactives show at the highest dose activity change, negative = inhibition, most hits filed as inhibitors | HEK-293 SNCA-luciferase knock-in, luminescence, 24 h | AID 1671194 | hit rate 0.17% among 140,000;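 further: potency means the concentration at half of the fitted maximal effect; plate controls were DMSO cells for no effect and cell-free wells for full effect; nearly all actives have a fitted effect of over 45% in size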
The depositor's hits bear a star; i = inactive; ? = inconclusive; / = no result given; [ ] = another dose, or the depositor's remark. Unless noted, the call rests on the fitted dose curve; in most records, active means well fitted curve in the direction sought with a large enough effect; inconclusive means small, poorly fitted or top-dose-only effect, or another doubt; inactive means no such curve, though single readings can be large; an effect the other way counts as inactive or inconclusive.

SMILES | KDM5B inhibitor | IP6K1 inh | SNCA viab count | SNCA expr inh
CCC(C)Nc1ncnc2c1CN(C1CCCNCC1)C(=O)CN2C (stereo not drawn) | ? | 4 | 7% | 1%
COCCNC(=O)c1nc(-c2ccc(F)cc2)c2ccccn12 | 40µM* | 18 | -6%[87.6 µM] | 31%[87.6 µM]
COc1ccccc1-c1cc2c(nc1-c1ccccc1)nc(C(=O)NC1CCN(C)CC1)n2C | 28µM* | 5 | ? | -6%
Cc1nnc2n1CC(Nc1ncc(C(F)(F)F)cc1Cl)CC2 (stereo not drawn) | i | / | / | /
CSCC(=O)Nc1ccc2n(c1=O)C[C@H]1C[C@@H]2CN(C(=O)c2ccc(-c3ccccc3)cc2)C1 | i | -3 | -3% | 1%
O=C(Nc1nccs1)c1ccc2c(c1)OCCN(c1ccccc1)C2 | ? | -6 | 6%[87.6 µM] | 24%[87.6 µM]
CC1(CCCCN2CCOCC2)COc2ccc(C(=O)NCc3ccc(F)cc3)cc2N1 (stereo not drawn) | 28µM* | -1 | 5% | -8%
CCN(CCn1cccn1)C(=O)c1ccc2nc(-c3ccc(F)cc3)cn2c1 | 25µM* | 1 | 0% | 1%
Cc1cc(C[C@@H]2COC[C@@H]2NC(=O)c2ccccc2-c2ccc(F)cc2)on1 | i | -15 | -4% | 6%
Cn1nc(C2CCCNC2)c2c(C(=O)NC3CC3)cc(C3CC3)nc21 (stereo not drawn) | 89µM* | 2 | 10% | 4%
O=C(Nc1cc(Br)ccc1I)C1CC2CCC1C2 (stereo not drawn) | i | / | / | /
Cc1nn2c(c1-c1ccccc1Oc1ccccc1)N(Cc1ccc(C(=O)O)cc1)CCC2 | 35µM* | 5 | ? | ?
Cc1cc(C(=O)OCC(=O)NC(c2ccccc2)c2ccccc2)c2ccccc2n1 | i | / | / | /
Cn1ncc2c(C(=O)NCc3cccc(Cl)c3)cc(-c3cccc(F)c3)nc21 | / | 5 | / | /
CC(C)NC(=O)CN(C)CC(=O)NC(=O)NCCC1=CCCCC1 | i | / | / | /
COc1ccc(OC)c(NC(=O)Cn2c(N3CCCCC3)nc(C)c(C)c2=O)c1 | ? | 22 | 3% | 14%
CCOC(=O)N1CCC(N[C@@H]2CC[C@@H]2NC(=O)c2ccccn2)CC1 | ? | 7 | -9% | -16%
COc1ccc(-c2ccc3c(n2)CN(C)C(=O)CO3)cc1 | 35µM* | -2 | -4%[87.6 µM] | 210%[87.6 µM]
CN1CCOC(CNC(=O)Cc2ccc(F)c(Br)c2)C1 (stereo not drawn) | i | / | / | /
COc1ncccc1-c1nccc2c(=O)cc(N(C)C3CCOCC3)oc12 | i | -4 | 4%[87.6 µM] | -14%[87.6 µM]
COCCN1C(=O)[C@@H]2C[C@@H](CN2Cc2ccccc2)Oc2ccccc21 | i | 23 | 3%[87.6 µM] | -30%[87.6 µM]
COc1ccc(-c2noc(C(=O)O)c2[C@@H](C)NC(=O)c2cccn2C)cc1 | 40µM* | -7 | 1%[87.6 µM] | 12%[87.6 µM]
NC(=O)C1CCN(Cc2nnc3cc(-c4nc(-c5ccccc5)no4)ccn23)CC1 | 6.3µM* | 10 | 13% | 96%
O=C(NCc1nnc2ccc(-c3ccccc3)nn12)c1ccc(F)cc1 | 32µM* | 9 | -14% | -19%
Cc1ccc2nc(-c3ccsc3)c(Nc3ccc(C(C)C)cc3)n2c1 | i | 22 | 4% | 4%
SMILES | KDM5B inhibitor | IP6K1 inh | SNCA viab count | SNCA expr inh
O=C(CCC1CCCC1)NCc1nnc2cc(-c3nc(C4CC4)no3)ccn12 | 11µM* | 17 | -8% | 17%
CCC(C)NC(=O)Cc1csc2nc(C)c(-c3cc(C)n(-c4ccc(C)cc4)n3)c(=O)n12 (stereo not drawn) | 28µM* | 25 | 5% | -14%
Cc1cc(CNc2ncnc3c2CCN(C(=O)c2ccoc2)CC3)no1 | i | 8 | -1% | -17%
Cc1c(Cl)cccc1S(=O)(=O)N(Cc1nccn1C)C1CC1 | i | / | / | /
O=C(CCc1ncc(-c2ccc(Cl)cc2)o1)N1CCCC(O)C1 (stereo not drawn) | i | / | / | /
O=C(NCCn1ccn2nc(-c3ccc(F)cc3)cc2c1=O)c1ccoc1 | ? | 1 | -6% | 109%
O=C(NC1CCCN(c2ccnc3ccnn23)C1)c1ccc(C(F)(F)F)cc1 (stereo not drawn) | / | 19 | -17% | -17%
Cc1ccc(C)c(C(=O)NCc2nnc3c(-c4nc(C5CC5)no4)cccn23)c1 | 25µM* | 8 | 4% | -7%
C=CCOC(=O)C1=C(C)N=C2SC=C(CC(=O)N3CCCC3)N2C1c1ccc(OC)cc1OC (stereo not drawn) | 28µM* | 4 | -12% | -14%
Cc1ccccc1-n1nc(-c2c(C)nc3scc(CC(=O)NC(C)C)n3c2=O)cc1C | 28µM* | 5 | 1% | -9%
O=[S+]([O-])(NCC1CN(Cc2cccc(Cl)c2)CC12CN(c1ccccc1)C2)c1ccccc1 (stereo not drawn) | ? | 7 | -14% | ?
CN1CCOc2c(C(=O)NCCc3cnc[nH]3)cc(-c3cccnc3)cc21 | i | -13 | 2%[87.6 µM] | -8%[87.6 µM]
O=C1N[C@H](CC(=O)N2CCN(c3ccc(C(F)(F)F)cn3)CC2)C(=O)Nc2ccccc21 | 22µM* | 6 | 2% | ?
CN1CCOc2c(C(=O)NCCc3cnc[nH]3)cc(-c3ccccc3F)cc21 | 32µM* | -9 | -20%[87.6 µM] | -17%[87.6 µM]
CCCNC(=O)Cc1csc2nc(C)c(-c3cc(C)n(-c4ccc(C)cc4)n3)c(=O)n12 | 28µM* | 13 | 3% | 18%
CN(Cc1ccccc1)C(=O)c1ccnc(-c2nnc3ccc(N(C)c4ccccc4)nn23)c1 | i | -3 | -10% | 1%
COc1ccc(-c2nc(-c3c(C)noc3C)cc3cc(CO)oc23)cn1 | 35µM* | 11 | 6%[87.6 µM] | 74%[87.6 µM]
Cn1c(C(=O)NCCc2ccccn2)nc2nc(-c3ccccc3)c(Cl)cc21 | 35µM* | -1 | -13%[87.6 µM] | -17%[87.6 µM]
O=C(c1nnc(CNc2ccccn2)n1-c1cccnc1)N1CCC[C@@H]1C(c1ccccc1)c1ccccc1 | 13µM* | 0 | 3% | -11%
CCS(=O)(=O)c1ncc(Cl)c(C(=O)NCc2ccc(OC)cc2)n1 | i | -2 | ? | 22µM*
COc1cccc(-c2cc3c(=O)n(CCNC(=O)C4CCN(C(C)=O)CC4)ccn3n2)c1 | 20µM* | -13 | -9% | 22%
CNC(=O)c1ccc2cncn2c1 | 32µM* | 2 | -5%[87.6 µM] | 1%[87.6 µM]
O=S(=O)(c1cccnc1)N1CCc2onc(-c3cccc4ccccc34)c2C1 | 32µM* | 7 | 5% | 9%
CCOc1ccc(CN(CC)Cc2cc(=O)oc3ccc(C)cc23)cc1 | i | / | / | /
Cc1cccc(-c2noc([C@@H]3C[C@@H](O)CN3Cc3cccc(C#N)c3)n2)c1 | i | 9 | -12%[87.6 µM] | 99%[87.6 µM]
COc1ccc(S(=O)(=O)N2C[C@@H]3C[C@H](C2)c2ccc(-c4ccc(OC(F)(F)F)cc4)c(=O)n2C3)cc1 | 28µM* | -3 | 0% | -10%
COc1ccc(CN2Cc3[nH]cnc3C[C@H]2C(=O)NCc2ccc(Cl)cc2)c2ccccc12 | ? | 1 | ? | ?

Screening results from PubChem BioAssay.
